According to PubChem BioAssay AID1039 (National Center for Advancing Translational Sciences (NCATS), 2008):
Calls of active or inactive are those of the source. Calls follow the shape of the full dose curve.

Experiment: Normal 2 Cell Viability Secondary Assay for qHTS Assay for Epigenetic Modulators
Conditions: Normal 2 bronchial epithelial viability, MTS, 4 days
Excerpt: NIH Molecular Libraries Screening Centers Network [MLSCN] NIH Chemical Genomics Center [NCGC] MLSCN Grant: 1 X01 MH079860-01 Assay Provider: Elisabeth D. Martinez, University of Texas SW Medical Center NCGC Assay Overview: This secondary assay characterizes selected actives identified in the qHTS of the Locus Derepression (LDR) assay (PubChem AID 597). The LDR assay detects the derepression of a GFP reporter that is stably integrated in a region of the genome of murine c127i mammary cells that is presumably silenced. Compounds that cause derepression of the locus to express GFP are identified by enumerating GFP positive cells using a laser-scanning microplate cytometer. […] Normal 2 cell viability was measured using Cell Titer 96 AQueous One (Promega), an assay which detects the ability of metabolically active cells to reduce a tetrazolium salt substrate (MTS), into a soluble formazan product that can be measured by colorimetry.
NCGC Assay Protocol Summary Normal 2 cells were plated in 96-well flat bottom tissue culture dishes (Corning) and grown overnight at 37 C and 5% CO2, then treated with compounds, incubated 4 days, and assayed for viability using the Cell Titer 96 AQueous One kit (Promega) according to the manufacturer's protocol. Absorbance at 490 nm and 650 nm (reference) was measured by a Spectra Max (Molecular Devices). […]

CN1CSC(=S)N(C)C1
outcome: inactive
